Source: PubChem
mHTT-CaM PPI inh: inhibitors of human mutant huntingtin-calmodulin interaction | P42858 | AlphaScreen His-mHTT/GST-CaM binding, luminescence | inhibition, % at 15 µM | 3.6% of 190,000 active;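 note: 0% = both proteins with DMSO and 100% = one protein alone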
Pf apPOL block: Pf-apPOL DNA polymerase inhibition | AID 1794808 | Recombinant Pf-apPOL, molecular beacon fluorescence, 1.5 h | 0.25% of 210,000 active | inhibition, % at 10 µM
* marks the source's active call; other numbers are inactive results; i = inactive. Compounds with a hit are over-represented: about 3.5% of the library has one in this group of screens. Cut-off read from the data, not from the text of the source: active = inhibition above about 50%; inactive = the rest.

SMILES | mHTT-CaM PPI inh | Pf apPOL block
Cc1nc2ccccc2n1CC(O)COc1ccccc1Cl (centres undefined) | 58* | -5
O=C(CCN1C(=O)C2C3C=CC(CC3)C2C1=O)Nc1ccc(F)c(F)c1 (centres undefined) | -4 | -9
COc1ccc(/C=C2\SC(=N)N(c3ccccc3OC)C2=O)cc1 | 43 | -5
COc1cc(OC)c(OC)cc1CN1CCN(c2ccccc2OC)CC1 | -1 | -6
Cc1ccc2c(c1)c1c3n2CCN(C=O)C3CCC1 (centres undefined) | 39 | -5
COc1ccccc1N1CCN(Cc2cc(OC)c(O)c([N+](=O)[O-])c2)CC1 | -2 | -7
O=C(Nc1ccc(F)c(F)c1)c1ccc(N2CC3CC(C2)c2cccc(=O)n2C3)c([N+](=O)[O-])c1 (centres undefined) | 22 | -5
Fc1ccc(CNc2ccc(-c3nc(-c4cccc(F)c4)no3)cn2)cc1 | -4 | 0
O=C(NCc1ccccc1)N1CCC2(CC1)Nc1cc(F)ccc1-n1cccc12 | 51* | -2
c1ccc(-n2ncc3c2CCc2c-3[nH]c3ccccc23)cc1 | 33 | -1
CCCC(=O)N1CCc2c(c(C(=O)NCc3ccc(Cl)cc3)nn2C)C1 | 84* | -10
O=C(Nc1nc2c(s1)CN(CC(=O)N1CCCc3ccccc31)CC2)c1cnccn1 | 63* | 14
O=C(/C=C/c1cccnc1)c1ccc(NC(=O)c2ccco2)cc1 | 1 | 3
Cc1ccc(-n2nc3c(c2NC(=O)c2ccco2)CSC3)cc1 | 33 | -4
CN(C)c1ccc2c(c1)OC(N)=C(C#N)C2c1cc(Br)cs1 (centres undefined) | 53* | -5
Cc1c(Cc2ccc(Cl)cc2)c(NCCCn2ccnc2)n2c(nc3ccccc32)c1C#N | -5 | 1
Cc1cc2c(cc1C)NC(CC(=O)Nc1cccc(C(=O)O)c1)C(=O)N2 (centres undefined) | 6 | 10
